Results filed as inconclusive are left out. Activity calls are given as the source filed them. Unless noted, calls come from the whole dose curve; as a rule, active = well fitted curve in the direction sought with a large enough effect; inconclusive = small, poorly fitted or top-dose-only effect, or another doubt; inactive = no such curve, though single readings can be large; an effect the other way counts as inactive or inconclusive.

Test [1] in a line: Cell Viability - SK-N-SH (AID 435; calls by dose curve;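 note: potency is the fitted concentration of half-maximal effect; compound exposure lasted 40 h at 37 °C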). To be noted: SK-N-SH neuroblastoma cell viability qHTS. The gist of the method:
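SK-N-SH human neuroblastoma cells (1500/well) were exposed to compounds in complete medium for 40 h at 37 °C, and intracellular ATP was then measured by CellTiter-Glo luminescence. AC50 was taken from Hill fits, normalized to DMSO and 100 uM tamoxifen.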
Background: qHTS replaces the single test concentration by a dilution series.

The nature of test [2]: Cell Viability - LYMP2-001 (AID 921).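 Note: 0% = DMSO only and full inhibition = tetraoctylammonium bromide control wells; nearly all actives have a fitted effect of over 70% in size.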 To be noted: LYMP2-001 lymphoblastoid cell viability; series mostly up to 92.2 µM. A digest of the protocol:
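Human lymphoblastoid cells (Coriell), 2500 per well, were preincubated 5 hr at 37 C, then exposed to compounds in complete medium for 24 hr at 37 C. Cellular ATP was read by CellTiter-Glo luminescence; AC50 from Hill fits of concentration-response data.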

Test [3] is described as follows: MultiTox-Fluor Cytotoxicity Assay - LYMP1-002 - Live Cells (AID 955).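 Note: cells exposed to compound for 16 hours; % is set by controls: 0 for no effect and ±100 for the full control effect.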 To be noted: LYMP1-002 lymphoblastoid live-cell protease fluorescence viability; series mostly up to 46.1 µM. The gist of the method: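 Cells were seeded at 2500 per well and incubated 5 hr. Compounds were then added for 16 hr at 37 C, followed by MultiTox-Fluor reagent for 60 min at room temperature and fluorescence reading of viable-cell protease signal.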

Test [4] is described as follows: Cell Viability - LYMP1-003 - Assay at 40 hr (AID 964). Note: nearly all actives have a fitted effect of over 60% in size. Note: potency is the fitted concentration of half-maximal effect. To be noted: LYMP1-003 lymphoblastoid viability; series mostly up to 92.2 µM. The gist of the method: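 Luminescent ATP signal (CellTiter-Glo) served as the viability read-out after 40 hr compound treatment of human lymphoblastoid LYMP1-003 cells at 37 C. Decreases in ATP were fitted with the Hill equation to give AC50.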

A short description of test [5]: Cell Viability - LYMP2-007 (AID 979).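 Note: cells exposed to compound for 24 h before reading; 0% = DMSO only and the negative end = 92 µM tetraoctylammonium bromide; nearly all actives have a fitted effect of over 60% in size.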 To be noted: LYMP2-007 lymphoblastoid cell viability; series mostly up to 92.2 µM. A digest of the protocol: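 Cells are seeded at 2500 per well and rested 5 hr. Compounds are then added over a concentration series for 24 hr at 37 C. CellTiter-Glo is added for 30 min at room temperature before luminescence reading.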
Test [6] is described as follows: Cell Viability - LYMP2-018 (AID 985).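 Note: compound exposure lasted 24 hr at 37 °C; nearly all actives have a fitted effect of over 50% in size.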 Note: potency is the fitted concentration of half-maximal effect. To be noted: LYMP2-018 lymphoblastoid cells, viability (qHTS); series mostly up to 92.2 µM. The gist of the method: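 Seed 2500 lymphoblastoid cells per well, incubate 5 hr at 37 C, add compound and incubate 24 hr at 37 C, add CellTiter-Glo, wait 30 min at room temperature, then read luminescence.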
Test [7] addresses Glucocorticoid receptor (Homo sapiens) (UniProt P04150). As to the kind of experiment: qHTS assay for small molecule agonists of glucocorticoid receptor signaling (AID 588532; active = well fitted curve in the direction sought with a large enough effect in the signal ratio, with a control signal flat; the % refers to the signal ratio;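 note: 100% = dexamethasone at 0.1 µM and 0% = DMSO only wells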). To be noted: HeLa MMTV-bla, beta-lactamase ratio, agonist, 18 h; stronger effect = higher value; percent of dexamethasone control, DMSO zero. The gist of the method: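 Stimulation of a glucocorticoid response element-driven beta-lactamase gene was measured in HeLa cells. Responses were scaled between DMSO basal and 0.1 uM dexamethasone, then fitted for half-maximal stimulation.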

The target of test [8] is Thyroid hormone receptor beta (Homo sapiens) (UniProt P10828). The experiment in a line: qHTS assay for small molecule antagonists of thyroid hormone receptor beta signaling (AID 588547; active = well fitted inhibition curve with a large enough effect in the signal ratio, with a control signal flat, not every such curve was filed as active; the % refers to the signal ratio;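 note: cells stimulated with 0.4 nM T3 agonist during compound exposure; % is set by controls: 0 for no effect and ±100 for the full control effect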). To be noted: TR-UAS-bla HEK293, beta-lactamase ratio, antagonist mode, 18 h. The gist of the method: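 TR-UAS-bla GripTite HEK293 cells in 2% charcoal/dextran FBS medium were preincubated 4 h at 37 C, given compound (0.59 nM to 92 uM) plus 0.4 nM T3 (final) for 18 h, then CCF4 for 2 h at RT; Hill fit gave IC50.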
Chain of Thyroid hormone receptor beta (Homo sapiens) (P10828 whole entry, looked up): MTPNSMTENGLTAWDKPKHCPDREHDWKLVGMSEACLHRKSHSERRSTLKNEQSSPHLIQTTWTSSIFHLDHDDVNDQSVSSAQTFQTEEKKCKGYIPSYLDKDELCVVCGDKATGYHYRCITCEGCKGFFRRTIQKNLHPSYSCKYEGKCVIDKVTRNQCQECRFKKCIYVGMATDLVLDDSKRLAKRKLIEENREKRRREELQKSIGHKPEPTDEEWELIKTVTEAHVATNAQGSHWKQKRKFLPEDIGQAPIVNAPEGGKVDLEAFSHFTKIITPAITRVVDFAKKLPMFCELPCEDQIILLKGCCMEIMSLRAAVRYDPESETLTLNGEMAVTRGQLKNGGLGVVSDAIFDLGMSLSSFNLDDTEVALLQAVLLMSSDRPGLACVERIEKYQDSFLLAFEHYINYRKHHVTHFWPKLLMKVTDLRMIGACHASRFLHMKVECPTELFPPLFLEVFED

The target of test [9] is Voltage-gated inwardly rectifying potassium channel KCNH2 (Homo sapiens) (UniProt Q12809). The experiment in a line: qHTS Assay for Small Molecule Inhibitors of the Human hERG Channel Activity (AID 588834).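 Note: lower thallium flux fluorescence means stronger hERG block; nearly all actives have a fitted effect of over 50% in size.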 Note: potency is the fitted concentration of half-maximal effect. To be noted: U2OS BacMam hERG, FluxOR thallium flux fluorescence; series mostly up to 92.2 µM. The gist of the method: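 In hERG-transduced U2OS cells, dye-loaded for 1 hr at room temperature in dark, test compounds incubated 10 min at 37 °C before thallium stimulation. AC50 values derived by Hill modelling of concentration-response.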
Chain of Voltage-gated inwardly rectifying potassium channel KCNH2 (Homo sapiens) (Q12809 whole entry, looked up): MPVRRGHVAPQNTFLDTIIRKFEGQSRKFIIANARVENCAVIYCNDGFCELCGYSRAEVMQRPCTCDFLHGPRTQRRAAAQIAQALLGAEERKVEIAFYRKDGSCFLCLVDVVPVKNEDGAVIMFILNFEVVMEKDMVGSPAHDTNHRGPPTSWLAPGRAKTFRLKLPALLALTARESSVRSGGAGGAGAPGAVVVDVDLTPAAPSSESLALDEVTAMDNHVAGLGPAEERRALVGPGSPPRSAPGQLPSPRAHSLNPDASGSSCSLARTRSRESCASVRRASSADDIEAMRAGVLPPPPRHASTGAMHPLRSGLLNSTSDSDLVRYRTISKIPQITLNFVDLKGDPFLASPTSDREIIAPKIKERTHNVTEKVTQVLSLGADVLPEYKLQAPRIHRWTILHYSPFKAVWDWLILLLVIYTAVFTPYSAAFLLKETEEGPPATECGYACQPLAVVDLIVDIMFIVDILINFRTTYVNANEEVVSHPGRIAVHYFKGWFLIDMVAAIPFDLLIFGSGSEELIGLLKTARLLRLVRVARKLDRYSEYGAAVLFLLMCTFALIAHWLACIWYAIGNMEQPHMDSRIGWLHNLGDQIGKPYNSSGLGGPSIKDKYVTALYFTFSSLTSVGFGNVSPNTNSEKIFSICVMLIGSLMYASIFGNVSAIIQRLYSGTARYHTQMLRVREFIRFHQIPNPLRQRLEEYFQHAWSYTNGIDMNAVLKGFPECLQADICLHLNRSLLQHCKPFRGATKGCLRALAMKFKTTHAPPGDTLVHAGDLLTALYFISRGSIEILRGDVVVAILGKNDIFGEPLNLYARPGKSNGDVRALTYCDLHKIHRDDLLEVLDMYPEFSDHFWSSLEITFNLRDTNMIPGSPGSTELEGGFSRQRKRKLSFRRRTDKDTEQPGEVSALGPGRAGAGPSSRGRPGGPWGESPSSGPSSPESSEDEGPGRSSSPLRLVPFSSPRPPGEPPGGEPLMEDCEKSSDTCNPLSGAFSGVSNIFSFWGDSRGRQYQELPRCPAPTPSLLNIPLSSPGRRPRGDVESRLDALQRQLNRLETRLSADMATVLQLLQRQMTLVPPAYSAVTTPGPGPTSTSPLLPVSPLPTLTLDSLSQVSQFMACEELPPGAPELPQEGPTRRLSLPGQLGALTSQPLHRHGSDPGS

Test [10] concerns the target Mitogen-activated protein kinase 10 (Mus musculus) (UniProt Q61831). As to the kind of experiment: JNK3 AlphaScreen Assay (AID 530; active = well fitted curve in either direction with a large enough effect, not every such curve was filed as active;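 note: kinase came from lysate of stimulated human HepG2 cells; % is set by controls: 0 for no effect and ±100 for the full control effect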). To be noted: JNK3 lysate, c-Jun phosphorylation; series mostly up to 11.4 µM. The gist of the method: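 Phosphorylation of biotinylated GST-cJun(1-79) at Ser73 is measured by AlphaScreen proximity luminescence. Enzyme is JNK3 in HepG2 lysates activated with interleukin-1beta and tumor necrosis factor alpha; ATP is 10 uM final.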
Background: Bead proximity is the source of the signal in Alpha formats.

Test [11] is described as follows: Cell Viability - LYMP2-019 (AID 973). Note: nearly all actives have a fitted effect of over 55% in size. Note: potency is the fitted concentration of half-maximal effect. To be noted: LYMP2-019 lymphoblastoid cell line viability; series mostly up to 92.2 µM. The gist of the method: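 Cytotoxicity is scored as a concentration-dependent drop in cellular ATP after cells (2500/well) receive compound for 24 hr at 37 C. Tetraoctylammonium bromide serves as positive control.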
For test [12], the target named is Bile acid receptor (Homo sapiens) (UniProt Q96RI1). As to the kind of experiment: qHTS assay for small molecule antagonists of farnesoid X receptor signaling (AID 588526; calls by dose curve; note: % is set by controls: 0 for no effect and ±100 for the full control effect). To be noted: HEK293T FXR-UAS-bla, beta-lactamase ratio, antagonist mode; series mostly up to 76.7 µM. The gist of the method: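 Concentration-response titrations were fitted to the Hill equation for half-maximal inhibition and maximal response, with data normalised to 50 uM chenodeoxycholic acid and DMSO control wells. Cells: FXR-UAS-bla HEK293T, dialyzed FBS.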
Chain of Bile acid receptor (Homo sapiens) (Q96RI1 whole entry, looked up): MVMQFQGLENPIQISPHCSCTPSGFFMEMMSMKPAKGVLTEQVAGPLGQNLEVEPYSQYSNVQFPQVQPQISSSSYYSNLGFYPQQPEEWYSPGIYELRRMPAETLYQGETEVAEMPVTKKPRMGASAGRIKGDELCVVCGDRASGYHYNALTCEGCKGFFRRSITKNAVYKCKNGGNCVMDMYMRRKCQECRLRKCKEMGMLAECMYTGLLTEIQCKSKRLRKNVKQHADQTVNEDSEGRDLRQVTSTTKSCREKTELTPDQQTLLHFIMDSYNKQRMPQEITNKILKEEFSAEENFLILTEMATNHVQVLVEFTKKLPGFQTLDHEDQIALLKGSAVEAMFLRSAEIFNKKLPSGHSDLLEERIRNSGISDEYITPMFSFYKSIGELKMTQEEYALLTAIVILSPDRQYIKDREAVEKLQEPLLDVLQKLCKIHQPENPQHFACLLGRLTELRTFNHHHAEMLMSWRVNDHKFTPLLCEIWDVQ

Test [13] is described as follows: Cell Viability - LYMP2-025 (AID 976).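 Note: plate controls were DMSO only for no effect and tetraoctylammonium bromide control for full effect.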 To be noted: LYMP2-025 lymphoblastoid cell viability; series mostly up to 92.2 µM. A digest of the protocol:
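Acute cytotoxicity is scored as a concentration-dependent fall in intracellular ATP, measured by luciferase luminescence, in human lymphoblastoid LYMP2-025 cells exposed to compound for 24 hours at 37 C. AC50 values come from standard Hill fits.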

Test [14] can be described thus: MultiTox-Fluor Cytotoxicity Assay - LYMP1-001 - Live Cells (AID 947).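 Note: 0% = DMSO only and full inhibition = tetraoctylammonium bromide control.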 To be noted: LYMP1-001 lymphoblastoid cells, live-cell protease fluorescence viability; series mostly up to 92.2 µM.
Test [15] concerns the target Glucocorticoid receptor (Homo sapiens) (UniProt P04150). As to the kind of experiment: qHTS assay for small molecule antagonists of glucocorticoid receptor signaling (AID 588533; active = well fitted inhibition curve with a large enough effect in the signal ratio, with a control signal flat, not every such curve was filed as active; the % refers to the signal ratio). To be noted: HeLa MMTV-bla, GRE beta-lactamase ratio, antagonist mode, 18 h; series mostly up to 76.8 µM. The gist of the method: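 Antagonist-mode qHTS: compound titrations added to GRE-bla HeLa cells, then dexamethasone 2 nM final; 18 h, 37 C. CCF4 FRET fluorescence normalized to dexamethasone and DMSO; IC50 from Hill fit.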

Test [16] is described as follows: Cell Viability - LYMP2-022 (AID 987). Note: nearly all actives have a fitted effect of over 55% in size. Note: potency is the fitted concentration of half-maximal effect. To be noted: LYMP2-022 lymphoblastoid cell viability; series mostly up to 92.2 µM. The gist of the method:
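Cells were seeded at 2500 per well, rested 5 hr at 37 C, and treated with titrated compounds for 24 hr at 37 C. Cellular ATP was then quantified by luciferase luminescence, and AC50 values were derived from Hill-modelled concentration-response curves.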

Test [17] in a line: qHTS assay for small molecule antagonists of peroxisome proliferator-activated receptor delta signaling (AID 588535).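 Note: cells co-treated with a PPAR-delta agonist as stimulator during compound exposure.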 To be noted: HEK293T PPARd-UAS-bla, beta-lactamase FRET ratio, 18 h; 460 nm channel. The gist of the method: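 Inhibition of PPAR-delta response element-driven beta-lactamase expression is measured in HEK293T cells exposed to a compound titration series for 18 hrs at 37 C. Half-maximal inhibition comes from Hill equation fitting.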

Test [18] has as its target Peroxisome proliferator-activated receptor gamma (Homo sapiens) (UniProt P37231). The experiment in a line: qHTS assay for small molecule antagonists of peroxisome proliferator-activated receptor gamma signaling (AID 588537; active = well fitted inhibition curve with a large enough effect in the signal ratio, with a control signal flat, not every such curve was filed as active; the % refers to the signal ratio; note: potency is the fitted concentration of half-maximal effect). To be noted: HEK293 PPARg-UAS-bla, beta-lactamase ratio, antagonist mode; series mostly up to 76.8 µM. The gist of the method: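 Compounds are tested as concentration series for inhibition of rosiglitazone-driven (50 nM) reporter expression in GeneBLAzer PPAR-gamma-UAS-bla HEK293 cells. After 16 h at 37 C, CCF4 substrate is added for 2 h at room temperature and blue/green fluorescence is measured.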

A short description of test [19]: Cell Viability - LYMP2-023 (AID 975).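 Note: cellular ATP measured by luciferase luminescence as viability proxy; plate controls were DMSO only for no effect and 92 µM tetraoctylammonium bromide control for full effect; nearly all actives have a fitted effect of over 55% in size.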 To be noted: LYMP2-023 lymphoblastoid cell viability; series mostly up to 92.2 µM. The gist of the method: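 Steps: seed 2500 human lymphoblastoid cells per well, incubate 5 hr at 37 C, add compound for 24 hr at 37 C, add CellTiter-Glo, hold 30 min at room temperature, read luminescence. AC50 derived by Hill modelling.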

Chain of Glucocorticoid receptor (Homo sapiens) (P04150 whole entry, looked up): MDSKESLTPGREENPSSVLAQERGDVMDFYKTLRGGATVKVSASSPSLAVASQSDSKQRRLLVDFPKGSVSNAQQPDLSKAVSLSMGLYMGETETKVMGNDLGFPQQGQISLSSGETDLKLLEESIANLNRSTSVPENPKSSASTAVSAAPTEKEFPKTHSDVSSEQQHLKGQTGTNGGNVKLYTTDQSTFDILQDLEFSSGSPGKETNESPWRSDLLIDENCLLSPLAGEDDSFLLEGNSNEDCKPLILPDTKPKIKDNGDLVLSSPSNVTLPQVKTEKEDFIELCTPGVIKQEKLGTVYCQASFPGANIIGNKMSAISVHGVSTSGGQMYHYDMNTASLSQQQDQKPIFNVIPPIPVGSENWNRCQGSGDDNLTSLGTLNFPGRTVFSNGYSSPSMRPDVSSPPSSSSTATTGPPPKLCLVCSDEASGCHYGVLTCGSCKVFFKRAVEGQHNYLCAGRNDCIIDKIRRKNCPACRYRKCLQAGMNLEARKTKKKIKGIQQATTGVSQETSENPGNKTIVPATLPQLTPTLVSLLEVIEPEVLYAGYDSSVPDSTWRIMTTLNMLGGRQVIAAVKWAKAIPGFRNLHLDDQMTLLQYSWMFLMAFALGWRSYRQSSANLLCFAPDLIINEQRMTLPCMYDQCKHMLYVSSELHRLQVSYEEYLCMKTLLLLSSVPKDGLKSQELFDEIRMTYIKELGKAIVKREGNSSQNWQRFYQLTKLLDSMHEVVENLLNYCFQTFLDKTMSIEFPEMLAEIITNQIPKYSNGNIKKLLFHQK
Chain of Peroxisome proliferator-activated receptor gamma (Homo sapiens) (P37231 whole entry, looked up): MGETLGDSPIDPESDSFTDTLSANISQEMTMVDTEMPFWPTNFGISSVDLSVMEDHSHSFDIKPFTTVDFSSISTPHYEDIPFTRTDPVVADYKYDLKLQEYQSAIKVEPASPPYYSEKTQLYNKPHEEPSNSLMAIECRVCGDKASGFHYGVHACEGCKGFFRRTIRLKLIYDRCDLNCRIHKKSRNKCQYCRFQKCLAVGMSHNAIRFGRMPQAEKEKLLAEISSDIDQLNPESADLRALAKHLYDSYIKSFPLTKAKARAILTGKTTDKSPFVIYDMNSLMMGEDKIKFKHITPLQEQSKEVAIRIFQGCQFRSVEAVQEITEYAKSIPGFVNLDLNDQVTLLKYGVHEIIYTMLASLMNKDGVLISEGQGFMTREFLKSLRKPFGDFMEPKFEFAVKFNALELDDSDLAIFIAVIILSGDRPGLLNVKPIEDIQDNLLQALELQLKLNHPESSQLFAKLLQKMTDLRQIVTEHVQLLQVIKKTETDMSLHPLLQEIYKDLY

In the case of `CC(C)(C)C(=O)C1C(=O)c2ccccc2C1=O`, in [1], the Potency was 20.1 µM (active). Further, the Potency result in test [2], in test [4], in test [5], in [6] and in test [9] was “inactive” in each case. Besides, the call in test [3] was inactive. Further, in [7], the activation was -3.45% (inactive). In addition, the activity change % (negative = inhibition) in [8] was 12.3% (inactive).
With `C=CC(=O)CC`, the Potency entry in [10], in test [2], in [11], in test [5], in test [6] and in test [12] was “inactive” in each case. Besides, the Potency result in test [9] is “inactive”. Moreover, the compound was classed as inactive in test [3]. In addition, in [8], the activity change % (negative = inhibition) is 9.8% (inactive).
On to `O=C1c2ccccc2C(=O)C1(O)O`, for which the Potency result in test [10], in test [13] and in test [6] was “inactive” in each case. Also, the activity change % (negative = inhibition) in test [8] was -4.45% (inactive).
Regarding `Cc1ccccc1OCC1CO1` (configuration not stated), the Potency result in [10], in [2], in test [14], in [4], in test [11] and in test [13] was “inactive” in each case. Besides, the Potency result in test [5], in test [6], in [12], in test [15] and in [9] was “inactive” each time. Further, the activation in [7] was -5.02% (inactive).
As to `CC1=C(/C=C/C(C)=C/C=C/C(C)=C/C=O)C(C)(C)CCC1`, the Potency in test [1] was 42.3 µM (active); in test [4] it was 50.1 µM (active); in test [11], 50.1 µM (active); in [16], 39.8 µM (active). For the same compound, the Potency entry in test [10] was “inactive”.
With `CC/C=C/C/C=C/C/C=C/CCCCCCCC(=O)OCC`, the Potency in test [1] is > 92 µM (inactive); in test [11], 39.8 µM (active); in [6], 31.6 µM (active); in test [16], 25.1 µM (active). The Potency result in test [14] and in [15] was “inactive” each time. In [7], the activation is -2.85% (inactive).
As for `O=C(O)/C=C/c1ccc(/C=C/C(=O)O)cc1`, the Potency result in [2], in test [14], in [4], in test [11], in test [13] and in test [5] was “inactive” each time. Further, the Potency result in test [16] and in test [15] was “inactive” each time. In addition, the activation in test [7] was 12.3% (inactive). The max response in test [17] is -11.1%.
As for `S=C(NC1CCCCC1)NC1CCCCC1`, the Potency entry in [10], in test [14], in test [11], in [13], in test [5] and in [6] was “inactive” in each case. The Potency entry in test [16] and in test [18] was “inactive” throughout. Further, the max response in test [17] was -15.4%.
In the case of `c1ccc2c(c1)ccc1ccccc12`, the Potency result in [2], in [14], in test [19], in [13], in [6] and in test [16] was “inactive” each time. The Potency entry in test [12], in test [15] and in [18] was “inactive” in each case. In test [3], the compound was classed as inactive. Further, in [17], the max response was -5.89%. The activity change % (negative = inhibition) in test [8] was 0.286% (inactive).
In the case of `O=Nc1ccc(Nc2ccccc2)cc1`, in test [1], the Potency was 11.5 µM (active). Also, the Potency entry in [10] was “inactive”.
For `O=C=Nc1ccc(Cl)c(Cl)c1`, the activation in [7] is 5.86% (inactive).
Regarding `CN(C)c1ccc(C(=N)c2ccc(N(C)C)cc2)cc1`, the Potency result in test [10] and in test [15] was “inactive” each time. The Potency in test [16] was 25.1 µM (active); in test [18], 14.1 µM (active); in test [9], 15.8 µM (active). In test [7], the activation is 2.53% (inactive). Also, in test [8], the activity change % (negative = inhibition) is -25.2% (inactive).

The record behind these values is PubChem BioAssay (NCATS).
